Sampled rows, rich in hits. Any-hit rate of the full collection: about 2%.
NR2F2 inh – blocks human COUP-TFII nuclear receptor; inhibition, % at 8.6 µM; P24468; HEK293T NGFI-A luciferase reporter, luminescence; AID 686940; hit rate 0.7% among 370,000;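 active means inhibition above a per-plate cutoff, mean inhibition of test wells between control levels plus 3 SD, cut at about 38% in these data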;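 further: cells cotransfected with COUP-TFII expression vector driving the NGFI-A reporter; 0% = median of COUP-TF2 test wells and 100% = reporter-only cells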
Target sequence (P24468 whole entry, looked up): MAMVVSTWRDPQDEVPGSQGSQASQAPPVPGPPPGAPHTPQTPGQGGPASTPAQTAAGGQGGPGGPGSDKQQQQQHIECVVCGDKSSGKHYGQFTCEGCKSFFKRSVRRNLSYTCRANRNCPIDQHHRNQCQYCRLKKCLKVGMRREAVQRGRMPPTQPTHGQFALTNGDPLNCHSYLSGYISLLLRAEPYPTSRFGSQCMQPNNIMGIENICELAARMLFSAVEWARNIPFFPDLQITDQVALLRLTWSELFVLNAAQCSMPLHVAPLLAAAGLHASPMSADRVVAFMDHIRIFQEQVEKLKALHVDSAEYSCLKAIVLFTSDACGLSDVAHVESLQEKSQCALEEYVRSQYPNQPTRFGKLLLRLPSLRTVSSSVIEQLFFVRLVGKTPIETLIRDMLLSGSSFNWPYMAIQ
697 NFkB inh – inhibitors of the PMA/ionomycin-induced NF-kB reporter in 697 B cells | hit rate 0.33% among 330,000 | 697 B-cell NF-kB luciferase reporter, 16 h | inhibition, % at 4 µM; in the data active means inhibition above about 35%
Gli-Sufu antag – antagonists of Gli-Sufu signaling; Sufu-KO-LIGHT fibroblasts, Gli luciferase reporter luminescence; inhibition, % at 5 µM; hit rate 0.74% among 340,000; AID 588413;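 active means inhibition above about 55%, limit read from the data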;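 further: 0% = DMSO-treated cells and 100% = wells with medium but no cells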
Jurkat NFkB inh – lowers PMA/ionomycin-induced NF-kB signal in Jurkat cells. inhibition, % at 4 µM. PMA/ionomycin-induced NF-kB luciferase reporter, luminescence. hit rate 0.53% among 330,000. AID 435003; in the data active means inhibition above about 50%
GalR3 antagonist – human GalR3 antagonism. HEK293 GalR3-CNG cAMP membrane potential fluorescence; galR3 body fused to GalR1 C-terminus. inhibition, % at 3 µM. hit rate 0.44% among 360,000. AID 651719;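 active means inhibition above the screen-wide average plus 3 SD, cut at about 13% in these data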;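 further: forskolin and galanin both at EC90 stimulate the cells; cAMP rise reported by CNG channel membrane potential dye signal; 0% = forskolin plus galanin with DMSO and 100% = forskolin alone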
Target sequence (O60755 1-299 limits assumed): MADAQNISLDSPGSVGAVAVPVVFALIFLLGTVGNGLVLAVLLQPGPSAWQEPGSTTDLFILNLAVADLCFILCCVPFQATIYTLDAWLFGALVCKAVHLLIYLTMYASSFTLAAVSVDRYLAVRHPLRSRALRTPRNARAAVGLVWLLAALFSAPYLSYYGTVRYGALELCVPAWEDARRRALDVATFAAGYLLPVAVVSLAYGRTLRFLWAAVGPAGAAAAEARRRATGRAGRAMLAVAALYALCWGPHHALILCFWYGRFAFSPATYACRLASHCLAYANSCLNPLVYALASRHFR
Jurkat NFkB conf – inhibitors of the PMA/ionomycin-induced NF-kB reporter in Jurkat cells, retest; Jurkat NF-kB luciferase, 16 h; inhibition, % at 4 µM; hit rate 27% among 2,700; AID 435020; shares compounds with Jurkat NFkB inh;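 active means inhibition reaching about 45% at 4 µM in either replicate, limit read from the data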;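 further: plate controls were PMA/ionomycin stimulated DMSO wells for no effect and unstimulated DMSO wells for full effect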
697 NFkB conf – lowers PMA/ionomycin-induced NF-kB signal in 697 B cells. inhibition, % at 4 µM. AID 449746. 697 B-cell NF-kB luciferase, 16 h. shares compounds with 697 NFkB inh. hit rate 35% among 2,000; in the data active means inhibition mostly above about 28%, no sharp cut-off; inactive means mostly below about 22%
Gli antag conf – Gli-SUFU antagonism confirmation, single concentration | Sufu-KO-LIGHT cells, Gli luciferase reporter, luminescence | shares compounds with Gli-Sufu antag | hit rate 40% among 2,500 | inhibition, % at 5 µM;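 active means mean inhibition at 5 µM reaching about 45%, limit read from the data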;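 further: plate controls were DMSO-treated cells for no effect and wells lacking cells for full effect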
SufuKO cytotox – counter-screen for Gli-SUFU antagonists: cytotoxicity; Sufu-KO-LIGHT cells cytotoxicity, ATP luminescence; hit rate 32% among 2,500; shares compounds with Gli-Sufu antag; cytotoxicity, % at 5 µM;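 active means mean cytotoxicity at 5 µM above about 25%, limit read from the data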;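 further: cells exposed to compound overnight for roughly 16 to 18 hours; plate controls were DMSO wells with cells for no effect and medium without cells for full effect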
Wnt3a counter – Wnt3a reporter inhibition counter-screen | shares compounds with Gli-Sufu antag | Wnt-LIGHT cells, Wnt3a-driven luciferase reporter, luminescence | inhibition, % at 6.25 µM | hit rate 20% among 2,500 | AID 651995;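 active means mean inhibition above about 25%, limit read from the data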
GalR3 conf – confirmation of human galanin receptor 3 antagonists | shares compounds with GalR3 antagonist | HEK293 GalR3 CNG cAMP biosensor, membrane potential fluorescence; galR3 fused to GalR1 carboxy tail; challenged with forskolin and galanin at EC90 | inhibition, % at 3 µM | hit rate 59% among 1,600 | AID 652245;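 active means inhibition above the primary screen's cutoff, the mean inhibition of all screened compounds plus 3 SD, cut at about 13% in these data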;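 further: 0% = forskolin plus galanin and 100% = forskolin alone with DMSO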
HEK-CNG parental – acts as nonspecific agonist in parental HEK-CNG cells; HEK293-CNG parental cells, cAMP membrane potential fluorescence; normalised: DMSO wells 0%, forskolin wells 100%; hit rate 10% among 1,600; activation, % at 3 µM; AID 652268; shares compounds with GalR3 antagonist; in the data active means activation above about 1.3%
VP16 Luc counter – inhibits VP16 reporter, flagging COUP-TFII antagonist hits; AID 687007; inhibition, % at 8.5 µM; shares compounds with NR2F2 inh; hit rate 25% among 2,500; HEK293 Gal4-VP16 luciferase reporter, luminescence; in the data active means inhibition above about 13%
COUP-TFII conf – COUP-TFII (NR2F2) inhibition, confirmation assay | HEK293 NGFI-A luciferase reporter, luminescence | inhibition, % at 8.5 µM | AID 687008 | hit rate 45% among 2,500 | shares compounds with NR2F2 inh;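 active means mean inhibition over three repeats above a set limit taken from the earlier primary screen, cut at about 38% in these data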;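 further: 100% = cells given the luciferase reporter alone without the COUP-TF2 vector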
* hit, by the source's call; . = no result shown.

SMILES	NR2F2 inh	697 NFkB inh	Gli-Sufu antag	Jurkat NFkB inh	GalR3 antagonist	Jurkat NFkB conf	697 NFkB conf	VP16 Luc counter	COUP-TFII conf	others
O=C(O)/C=C/c1cn(-c2ccccc2)nc1-c1cc2ccccc2oc1=O	-22	-154	4	-164	-6	-95	.	.	.
CC(Oc1ccc(Cl)cc1Cl)c1nc(-c2ccc(NC(=O)c3ccncc3)cc2)no1 (stereo not given)	80*	-3	38	51*	-7	57*	.	0	32
Cc1ccc(NC(=O)N2CCc3ccccc32)cc1C	-45	-406	-150	-180	-5	-151	-298	.	.
COc1cccc(C(=O)Nc2ccc3nc(N4CCN(c5ncccn5)CC4)cc(C)c3c2)c1OC	.	-28	.	19	.	.	.	.	.
COc1ccc(-c2c[n+]3c(n2-c2ccc(C)cc2)CCCCC3)cc1	71*	51*	79*	79*	71*	61*	65*	10	61*	GalR3 conf=92*;HEK-CNG parental=0
COc1ccc(-c2nc(-c3ccc(Br)o3)no2)cc1	-33	-242	-109	-203	-2	-148	.	.	.
CCOc1ccc(-c2cc(CCCC(=O)NCc3ccc(C)cc3)no2)cc1	44*	48*	11	-7	.	.	37*	32*	11
O=C(NCCNc1ccnc2cc(Cl)ccc12)c1ccccc1F	55*	-37	67*	56*	-4	29	.	-8	36	Gli antag conf=50*;SufuKO cytotox=17;Wnt3a counter=-22
O=C(Nc1ccc2ccccc2c1)c1onc2c1CCCC2	-35	-330	3	-209	-4	-138	-306	.	.
COC(=O)c1cc(S(=O)(=O)N2CCN(c3ccccc3Cl)CC2)cn1C	19	.	.	.	.	.	.	.	.
CCOC(=O)COc1cccc2c(=O)n(CC(=O)NCc3ccc(F)cc3)ccc12	-72	-14	49	72*	15*	53*	.	.	.	GalR3 conf=22*;HEK-CNG parental=1
COc1ccc(/C=C/c2cc(-c3ccc(C)cc3)o[n+]2C)cc1	67*	93*	87*	61*	-4	52*	41*	37*	66*
CCCCNC(=O)O[C@H]1CC[C@@]23CCCN2C(=O)CCC[C@H]3[C@H]1CCC	-3	.	.	.	.	.	.	.	.
O=C(Nc1ccn(Cc2ccccc2F)n1)c1ccc(COc2ccc(Br)cc2)cc1	73*	-30	-20	53*	97*	52*	.	-11	47*	GalR3 conf=106*;HEK-CNG parental=0
Cc1ccc(NS(=O)(=O)c2ccc3c(c2)n(C)c(=O)n3C)cc1C	8	-6	18	7	2	.	.	.	.
COc1ccc(N2CCN(C(=O)CNC(=O)c3ccc4ccccc4c3)CC2)cc1	-1	12	3	12	-6	.	.	.	.
CC(C)C(=O)NCCc1nc(-c2ccccc2)no1	-1	-12	-5	-16	.	.	.	.	.	GalR3 conf=1;HEK-CNG parental=0
O=C(COc1ccc2ccccc2c1Br)Nc1ccncc1	51*	0	-2	56*	61*	32	.	-79	-2	GalR3 conf=60*;HEK-CNG parental=0
CCN(CC)S(=O)(=O)c1cccc(NC(=O)CNc2cccc(S(=O)(=O)N3CCCC3)c2)c1	64*	43*	73*	56*	104*	58*	67*	6	65*	Gli antag conf=75*;SufuKO cytotox=38*;Wnt3a counter=21;GalR3 conf=113*;HEK-CNG parental=0
Cc1ccc(OCC(=O)N2CCN(c3nnc(-c4ccc(C)cc4)c4ccccc34)CC2)cc1	9	7	16	24	-4	.	.	.	.
CC(=O)c1sc2c(c1OC(=O)c1ccc(Cl)cc1)c(=O)n(-c1ccccc1)c(=S)n2-c1ccccc1	-5	.	16	.	-6	.	.	.	.
COc1cc(CCC(=O)OCC(=O)Nc2ccc(C(N)=O)cc2)cc(OC)c1OC	-1	9	4	2	.	.	.	.	.	GalR3 conf=9;HEK-CNG parental=0
O=C(NC1CCCCC1)O[C@H]1CC[C@@]23CCCN2C(=O)CCC[C@H]3C1	-16	.	.	.	.	.	.	.	.
CCN(C(=O)c1ccc(C(C)(C)C)cc1)c1nnc(Cn2nnc3ccccc32)s1	76*	96*	61*	57*	102*	69*	91*	13*	72*	Gli antag conf=61*;SufuKO cytotox=33*;Wnt3a counter=42*;GalR3 conf=107*;HEK-CNG parental=0
CN(C)c1ccc(N=Nc2ccccc2Br)cc1	-68	-279	-85	-132	-6	.	-379	.	.
SMILES	NR2F2 inh	697 NFkB inh	Gli-Sufu antag	Jurkat NFkB inh	GalR3 antagonist	Jurkat NFkB conf	697 NFkB conf	VP16 Luc counter	COUP-TFII conf	others
Cc1ccc(C(=O)O/N=C(\N)c2ccccn2)c(C)c1	78*	-12	73*	76*	-6	92*	.	65*	84*
Cc1nn(-c2ccccc2Cl)c(Cl)c1/C=N/Nc1nc2ccccc2s1	86*	-223	86*	67*	-2	86*	.	88*	102*
CCN(CC)CCNC(=O)c1ccc2c(c1NCCO)C(=O)c1ccccc1C2=O	64*	-35	42	86*	-4	47*	.	-4	-5
CCOc1cccc2cc(-c3csc(NC(=O)CCC(=O)NCCN4CCCCC4C)n3)c(=O)oc12 (stereo not given)	-46	-57	15	-200	-2	-32	.	.	.
Cc1ccc(C(=O)O/N=C(\N)Cc2cccs2)c(Cl)c1	.	-253	-103	-153	.	-82	-282	.	.
COc1ccc2c(c1)N(C)/C(=C/c1cccc[n+]1C)S2	56*	-26	80*	61*	-10	11	.	-4	21	Gli antag conf=84*;SufuKO cytotox=36*;Wnt3a counter=29*
COc1ccc(NC(=O)/C(Cl)=C(/Cl)S(=O)Cc2ccccc2)cn1 (stereo not given)	61*	-131	66*	95*	10	98*	.	88*	100*

Screening results deposited in PubChem BioAssay by several laboratories.
